{
  "source": "PubChem BioAssay (NCATS)",
  "note": "Inconclusive results are not listed. Values without a mark were called inactive. Calls come from the whole dose curve; as a rule, active = well fitted cell-killing curve with a large enough effect; inconclusive = small, poorly fitted or top-dose-only effect, or effect the other way; inactive = flat fitted curve, though single readings scatter. Where a SMILES comes first, the peptide text is derived from it. % is set by controls: 0 for no effect and ±100 for the full control effect.",
  "data": [
    {"tested_on": "Hek293T", "assay": "Primary qHTS to identify gynecologic anti-cancer compounds using libraries of approved drugs and bioactive compounds (AID 1345084); note: nearly all actives have a fitted effect of over 55% in size", "conditions": "Gynecologic cancer cell panel viability, ATPlite luminescence, 48 h, control line for the selectivity index; series mostly up to 57.5 µM; activity change, negative = cytotoxicity: at the top concentration", "summary_of_the_method": "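Cells, 1,000 per well, plated 16 h, then exposed 48 h at 37 C to compounds. Viability by ATPlite luminescence after 15 min at room temperature.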", "values": [
      {"compound": "COc1cc(/C=C/C(=O)O[C@H]2C[C@@H]3C(C(=O)O)=CO[C@@H](O[C@@H]4O[C@H](CO)[C@@H](O)[C@H](O)[C@H]4O)[C@@H]3[C@H]2C)ccc1O", "activity change, negative = cytotoxicity": "11.6% [at 25.3 µM]"},
      {"compound": "H-DPPDPDRFYGMM-NH2", "activity change, negative = cytotoxicity": "10% [at 25.3 µM]"},
      {"compound": "CC1(C)C=Cc2c(ccc3c2N=C2C(C)(C)[C@@H]4C[C@]56CCCN5C(=O)[C@@]4(C[C@]23O)NC6=O)O1", "activity change, negative = cytotoxicity": "5.92% [at 25.3 µM]"},
      {"compound": "O=C(OC[C@H]1O[C@@H](Oc2ccccc2COC(=O)C2(O)C=CCCC2O)[C@H](O)[C@@H](O)[C@@H]1O)c1ccccc1", "note": "(stereo partly specified)", "activity change, negative = cytotoxicity": "12.3% [at 25.3 µM]"},
      {"compound": "Cc1cc(CNC(=O)c2cc(C(=O)NCc3ccc(F)c(C)c3)ncn2)ccc1F", "activity change, negative = cytotoxicity": "9.82%"},
      {"compound": "CC(C)=CC1C[C@](C)(O)[C@@H]2[C@H]3CCC4[C@@]5(C)CC[C@H](O[C@@H]6OC[C@H](O)[C@H](O[C@@H]7O[C@H](CO[C@@H]8O[C@H](CO)[C@@H](O)[C@H](O)[C@H]8O)[C@@H](O)[C@H](O)[C@H]7O)[C@H]6O[C@@H]6O[C@@H](C)[C@H](O)[C@@H](O)[C@H]6O)C(C)(C)[C@@H]5CC[C@@]4(C)[C@@]34CO[C@@]2(C4)O1", "note": "(stereo partly specified)", "activity change, negative = cytotoxicity": "-1.62% [at 11.6 µM]"},
      {"compound": "CC(=O)NCC1CN(c2ccc(-c3ccc(CNCc4cn[nH]n4)cc3)c(F)c2)C(=O)O1", "note": "(stereo unspecified)", "activity change, negative = cytotoxicity": "-6.41%"},
      {"compound": "COC(=O)[C@H](Cc1ccc([N+](=O)[O-])cc1)NC(=O)c1cccc2ccccc12", "activity change, negative = cytotoxicity": "14.9%"},
      {"compound": "Cn1nccc1-c1ccccc1Oc1ccc(S(=O)(=O)Nc2nccs2)cc1C#N", "activity change, negative = cytotoxicity": "8.75%"},
      {"compound": "CSCC1OC(n2cnc3c(N)ncnc32)C(O)C1O", "note": "(stereo unspecified)", "activity change, negative = cytotoxicity": "7.73%"},
      {"compound": "COc1ccc([C@H]2OC[C@H]3[C@@H]2CO[C@@H]3c2ccc(O[C@@H]3O[C@H](CO)C(O)[C@H](O)[C@H]3O)c(OC)c2)cc1OC", "note": "(stereo partly specified)", "activity change, negative = cytotoxicity": "8.67% [at 25.3 µM]"},
      {"compound": "CC1CCC2C(C(=O)O)=CC3(O)CC(C)(C)CC123", "note": "(stereo unspecified)", "activity change, negative = cytotoxicity": "-7.34%"},
      {"compound": "COc1cccc(CNc2ccc(S(=O)(=O)Nc3nc4ccccc4s3)cc2)c1O", "activity change, negative = cytotoxicity": "1.32%"},
      {"compound": "CC(=O)NC(Cc1ccccc1)C(=O)NC(C(=O)O)C(C)C", "note": "(stereo not drawn) (Ac-Phe-Val-OH; configuration not given here)", "activity change, negative = cytotoxicity": "2.26%"},
      {"compound": "C=C1CCC2C(C)(C(=O)OC)CCCC2(C)C1CCC1=CCOC1=O", "note": "(stereo unspecified)", "activity change, negative = cytotoxicity": "-0.92% [at 38.5 µM]"},
      {"compound": "CC1=C2CC3C(CCC3(C)O)C(C)(O)CC2OC1=O", "note": "(stereo unspecified)", "activity change, negative = cytotoxicity": "3.74%"},
      {"compound": "Cc1occc1C(=O)n1ccnc1", "activity change, negative = cytotoxicity": "7.75%"},
      {"compound": "COc1cc(C(CO)CO[C@@H]2O[C@H](CO)[C@@H](O)[C@H](O)[C@H]2O)ccc1O", "note": "(stereo partly specified)", "activity change, negative = cytotoxicity": "2.93% [at 38.5 µM]"},
      {"compound": "O=C(O)CC1(O)C(=O)Nc2ccccc21", "note": "(stereo unspecified)", "activity change, negative = cytotoxicity": "0.753%"},
      {"compound": "O=C(CCc1ccccc1)c1c(O)c([C@@H]2O[C@H](CO)[C@@H](O)[C@H](O)[C@H]2O)c(O)c([C@@H]2O[C@H](CO)[C@@H](O)[C@H](O)[C@H]2O)c1O", "activity change, negative = cytotoxicity": "12.9% [at 25.3 µM]"},
      {"compound": "CC1(C)OC(=O)CC(O)C2(C)C1CC(=O)C1(C)C2C(O)CC2(C)C(c3ccoc3)OC(=O)C3OC321", "note": "(stereo unspecified)", "activity change, negative = cytotoxicity": "19.4% [at 25.3 µM]"},
      {"compound": "CC(=O)OC1CCC2(C)C(CCC3(C)C2CC=C2C4CC(C)(C)CCC4(C)CCC23C)C1(C)C(=O)O", "note": "(stereo unspecified)", "activity change, negative = cytotoxicity": "-2.73% [at 25.3 µM]"},
      {"compound": "C=C(CCO)C(=O)OCC1OCC(OC(=O)C(=C)CCO[C@@H]2O[C@H](COC(=O)C(=C)CCO[C@@H]3O[C@H](CO)[C@@H](O)[C@H](O)[C@H]3O)[C@@H](O)[C@H](O)[C@H]2O)C(O)C1O", "note": "(stereo partly specified)", "activity change, negative = cytotoxicity": "-9.3% [at 25.3 µM]"},
      {"compound": "CC(C)C1CCC(CO)=CC1/C=C(\\CO)C(=O)OCC1(O)CCC(C(C)C)C2C=C(C(=O)O)COC(=O)C21", "note": "(stereo unspecified)", "activity change, negative = cytotoxicity": "-4.43% [at 25.3 µM]"},
      {"compound": "Fc1cccc(CN(C2=NCCN2)c2c(Cl)cccc2Cl)c1", "activity change, negative = cytotoxicity": "0.0245%"},
      {"compound": "C[C@]12CCC[C@](C)(C(=O)O)C1CCC13CC(CO)C(CCC12)C3", "note": "(stereo partly specified)", "activity change, negative = cytotoxicity": "5.89% [at 38.5 µM]"},
      {"compound": "O=C(/C=C/c1ccc(O)cc1)OC[C@H]1O[C@H](O[C@@]2(CO)O[C@@H](CO)[C@H](O)[C@H]2O)[C@H](O)[C@@H](O)[C@@H]1O", "activity change, negative = cytotoxicity": "11.6% [at 25.3 µM]"},
      {"compound": "C/C=C/C=C/C=C/C(=O)O[C@@H]1[C@@H](OC)C2=C(C(=O)N(C(CCC(=O)O)C(=O)O)C2)[C@@]2(C)CCCC(C)(C)[C@H]12", "note": "(stereo partly specified)", "activity change, negative = cytotoxicity": "0.85% [at 25.3 µM]"},
      {"compound": "O=C(OC[C@H]1O[C@@H](Oc2ccccc2CO)[C@H](O)[C@@H](O)[C@@H]1O)c1ccccc1", "activity change, negative = cytotoxicity": "0.629% [at 38.5 µM]"},
      {"compound": "C[C@H]1[C@@H](O)[C@H](O)C2[C@]3(C)C([C@@H](O)[C@H]4OC(=O)[C@@H]1[C@@]24C)[C@](C)(O)C=C[C@H]3O[C@@H]1O[C@H](CO)[C@@H](O)[C@H](O)[C@H]1O", "note": "(stereo partly specified)", "activity change, negative = cytotoxicity": "4.41% [at 25.3 µM]"},
      {"compound": "COc1ccc(C(=O)NCc2cc(C(C)C)no2)cc1OC1CCN(C)CC1", "activity change, negative = cytotoxicity": "0.4%"}
    ]}
  ]
}
